Assay outcomes (PubChem BioAssay)
This is a sample that favours compounds with a hit; in the whole collection about 2.7% have one here.
Shn3 3UTR inh – reduces Shn3 3'UTR luciferase signal in osteoblasts. inhibition, % at 12.5 µM. Clone20 osteoblast Shn3 3'UTR firefly luciferase, 24 h. 360,000 compounds, 0.52% hits;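 active = mean inhibition of at least 75% with every replicate also reaching 75%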
MITF TRPM1 inh – MITF TRPM1 promoter inhibition in SK-MEL-5 cells; SK-MEL-5 TRPM1 promoter luciferase, 24 h; inhibition, % at 12.5 µM; 330,000 compounds, 0.83% hits; AID 488899;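 active = mean inhibition across replicates of 60% or more, whatever share of single replicates reaches that level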
HIF-2a block – HIF-2a inhibition; 786-0 RCC cells HIF-2a reporter, luciferase luminescence, overnight; inhibition, % at 18.8 µM; 360,000 compounds, 0.72% hits;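 active = inhibition of the luminescence signal of 40% or more relative to plate controls, in a single-dose primary screen at 18.75 µM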
KKLEB tox – reduces viability of KKLEB cystic fibrosis airway cells; KKLEB CF airway cells viability, ATPlite luminescence, overnight; stronger effect = lower value; cells stimulated with P. aeruginosa culture filtrate; activity change (cytotoxicity), % at 5 µM; 360,000 compounds, 0.36% hits;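 active = corrected activity change at or below -50% at 5 µM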
CF NFkB inh – cystic fibrosis NF-kB activation inhibition; KKLEB NF-kB-GFP reporter, PAF-induced, GFP fluorescence overnight; inhibition, % at 5 µM; 360,000 compounds, 0.86% hits;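 active = at least 50% inhibition at 5 µM, scaled per plate between neutral and stimulator controls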;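 also: PAF is a Pseudomonas aeruginosa culture filtrate used as stimulus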
Peg3 prom inh-1 – inhibitors of Peg3 promoter; HeLa PEG-Prom luciferase reporter, luminescence, overnight; inhibition, % at 20 µM; 360,000 compounds, 1.7% hits;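 active = inhibition of at least 50% at 20 µM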
Peg3 prom inh-2 – Peg3 promoter inhibition confirmation; shares compounds with Peg3 prom inh-1; HeLa PEG-Prom luciferase reporter, luminescence, overnight; inhibition, % at 20 µM; 1,300 compounds, 84% hits; AID 602417;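 active = at 20 µM dose, 40% or more inhibition averaged across four replicates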
CF NFkB conf – CF NF-kB inhibition confirmation, single concentration; shares compounds with CF NFkB inh; KKLEB CF airway cells, PAF-induced NF-kB-GFP fluorescence, overnight; inhibition, % at 5 µM; 1,300 compounds, 64% hits; AID 602472; in the data active = inhibition above about 40%;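 also: stimulus PAF is a Pseudomonas aeruginosa filtrate and not platelet activating factor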
Mdm2 MdmX conf – Mdm2/MdmX (human) interaction inhibition, confirmed. inhibition, % at 8 µM. shares compounds with HIF-2a block. 740 compounds, 99% hits. SaOS-2 split-luciferase Mdm2/MdmX complementation, luminescence. AID 504601;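 active = mean inhibition of the luminescence signal across two replicates at or above 26 percent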
HIF-2a inh conf – confirmation of HIF-2a inhibitors | shares compounds with HIF-2a block | 786-0 RCC cells, HIF-2a luciferase reporter luminescence, overnight | inhibition, % at 18.8 µM | 1,800 compounds, 56% hits;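 active = mean inhibition across four replicates of at least 40 percent at the single tested concentration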
HIF-1a counter – HIF-1a inhibition counter-screen for HIF-2a hits. shares compounds with HIF-2a block. MiaPaCa-2 HIF-1a luciferase reporter, desferoxamine, overnight. inhibition, % at 18.8 µM. 1,800 compounds, 72% hits. AID 651589;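 active = mean inhibition of the reporter signal across four replicates at the single tested dose of 50% or more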
Hits are given with their value; – = inactive; · = not tested or not shown.

SMILES | Shn3 3UTR inh | MITF TRPM1 inh | HIF-2a block | KKLEB tox | CF NFkB inh | Peg3 prom inh-1 | Peg3 prom inh-2 | HIF-2a inh conf | HIF-1a counter | others
O=C1CN(C(=O)Cn2ncc(Cl)c(Cl)c2=O)c2ccccc2N1 | – | 93 | 96 | – | 94 | 103 | · | – | 106 | CF NFkB conf=56
O=C(c1[nH]c(C(F)(F)F)nc1-c1ccccc1)N1CCC2(CC1)C(=O)NCN2c1ccccc1 | – | · | – | – | – | – | · | · | ·
COc1cc2nc(Cl)nc(N3CCCCC3)c2cc1OC | – | – | – | – | – | – | · | · | ·
CC(C)n1nnnc1C1c2ccccc2C(=O)N1Cc1cccnc1 (stereo unspecified) | · | · | – | · | · | · | · | · | ·
O=C(c1ccc(S(=O)(=O)c2cccc(Cl)c2)c([N+](=O)[O-])c1)N1CCN(c2ccccn2)CC1 | – | – | 40 | – | 86 | 53 | · | – | 85 | CF NFkB conf=–;Mdm2 MdmX conf=96
CC(O)(c1ccc(F)c(F)c1)c1nc(-c2ccccc2)cs1 (stereo unspecified) | – | · | – | – | – | – | · | · | ·
Cc1cccc(C)c1NC(=O)C1(C)CN(S(C)(=O)=O)CC(=O)N1C1CC1 (stereo unspecified) | · | · | – | · | · | · | · | · | ·
Cc1cc2c(c(/C=C/C(=O)c3ccccc3)c1)OC1(C=C2)Oc2ccccc2C(=O)N1C (stereo unspecified) | 93 | – | 80 | – | 62 | 80 | 99 | 62 | 105 | CF NFkB conf=–
CCCc1nc2oc3c(NCCCN(C)C)ncnc3c2c2c1CCCC2 | – | 78 | – | – | – | 92 | 93 | · | · | Mdm2 MdmX conf=101
COc1ccc(N2CCN(c3ncnc4c3[nH]c3ccccc34)CC2)cc1 | – | – | – | – | – | – | · | · | ·
O=[N+]([O-])c1ccc(-c2nc(C(Cl)Cl)c3ccccc3n2)cc1 | – | 66 | – | – | – | 64 | – | · | · | Mdm2 MdmX conf=102
Cn1nnnc1Sc1ncnc2scc(-c3cccc4ccccc34)c12 | – | – | 53 | – | – | 98 | 97 | 68 | 105
Cc1ccc2ccc(C(Nc3ccccn3)c3ccccc3)c(O)c2n1 (stereo unspecified) | – | · | – | – | – | – | · | · | ·
CC(C)CCNC(=O)c1ccc(CSCc2cccc(F)c2)o1 | – | – | – | – | – | – | · | · | ·
CCCCCCCNC(=O)C1(CC2CC(c3cccc(Br)c3)=NO2)CCNCC1 (stereo unspecified) | 90.9 | 98.9 | – | – | – | 99.2 | 98.9 | · | · | Mdm2 MdmX conf=102.7
Cc1cc(C)c2nc(NNC(=O)c3ccc(S(=O)(=O)N4CCCC(C)C4)cc3)sc2c1 (stereo unspecified) | – | – | – | – | – | 66 | 75 | · | · | Mdm2 MdmX conf=86
CCc1ccc(CN(Cc2cccnc2)C(=O)/C=C/c2ccc(OC)cc2)cc1 | – | – | – | – | – | – | · | · | ·
C[C@@H](O)CNC(=O)c1[nH]cnc1C(=O)Nc1ccc(CNC(=O)OC(C)(C)C)cc1 | – | · | – | – | – | – | · | · | ·
O=C(O)c1ccc(N/N=C/c2ccc3nccnc3c2)cc1 | – | 99 | 91 | – | – | 99 | 96 | 96 | 83
COc1ccc(CN(CCCn2cnc3c(OC)ncnc32)CCCn2cnc3c(OC)ncnc32)cc1 | – | · | – | – | – | – | · | · | ·
COc1cc(/C=C/C(=O)N2CCC=CC2=O)cc(OC)c1OC | – | 92 | 94 | – | 81 | 104 | 94 | 83 | 103 | CF NFkB conf=–
COc1cccc(NC(=O)c2nc(S(C)(=O)=O)ncc2Cl)c1 | 97 | – | 68 | – | 88 | 108 | 98 | 65 | – | CF NFkB conf=61;Mdm2 MdmX conf=101
Cc1ccc(OCCOC(=O)c2cc(S(=O)(=O)N3CCCCC3)ccc2N2CCOCC2)cc1 | – | · | – | – | – | – | · | · | ·
CC(C)Cc1ccc(C(=O)Nc2ccc(Cc3ccncc3)cc2)o1 | – | – | – | – | – | – | · | · | ·
c1ccc(-c2noc(-c3ccc4c(c3)OCO4)n2)nc1 | – | 92.3 | 80.4 | – | – | 86.6 | 81.4 | 84.9 | 86.5
SMILES | Shn3 3UTR inh | MITF TRPM1 inh | HIF-2a block | KKLEB tox | CF NFkB inh | Peg3 prom inh-1 | Peg3 prom inh-2 | HIF-2a inh conf | HIF-1a counter | others
CC(=O)OCC(=O)C1CCC2C3CCC4=CC(=O)C=CC4(C)C3CCC12C (stereo unspecified) | – | – | – | – | – | – | · | · | ·
Cc1ccc(NC(=O)Cn2ncc(Cl)c(Cl)c2=O)cc1S(=O)(=O)N1CCCCC1 | – | 97 | 94 | – | 86 | 107 | · | 57 | 103 | CF NFkB conf=–;Mdm2 MdmX conf=103
Nc1ccc(CC(N)c2csc(Nc3nncc4ccccc34)n2)cc1 (stereo unspecified) | – | · | – | – | – | – | · | · | ·
Cc1ccc(OCc2nc3ccccc3n2C(C)C(=O)Nc2c(C)cccc2C)cc1 (stereo unspecified) | · | · | – | · | · | · | · | · | ·
COC(=O)c1cn(NC(=O)c2cc([N+](=O)[O-])ccc2F)c(=O)c2ccccc12 | 94 | – | – | – | – | 58 | 66 | · | · | Mdm2 MdmX conf=95
COC(=O)c1cc(=O)n(Cc2cccs2)c(=Nc2ccc(F)cc2)s1 | – | · | 66 | – | 55 | 81 | · | – | 106 | CF NFkB conf=–
Cc1nn(-c2ccccc2Cl)c(Cl)c1/C=N/Nc1nc2ccccc2s1 | – | 98 | 74 | – | – | 72 | 75 | 84 | 92 | Mdm2 MdmX conf=98
O=C(Cn1cc(C(=O)C(F)(F)F)c2ccccc21)Nc1ccccc1F | – | – | – | – | – | – | · | · | ·
CS(=O)(=O)Nc1cccc(NC(=O)C2Cc3c(-c4ccccc4)ccnc3O2)c1 (stereo unspecified) | – | · | 46.8 | – | – | 51.3 | 56.7 | – | 85.2
O=C1/C(=C\c2ccc(O)cc2)SC(=S)N1Cc1ccccc1 | – | – | – | – | – | – | · | · | ·
CCc1nc2ccc(C(=O)N(C)Cc3ccccc3)cn2c1N(C)Cc1ccc(OC)cc1 | – | · | – | – | – | – | · | · | ·
O=C(Nc1ccc(S(=O)(=O)NC2=NCCCCC2)cc1)c1ccc([N+](=O)[O-])s1 | – | 89.0 | 59.9 | – | – | 68.7 | 76.8 | – | 106.1
CN[C@H](C)C(=O)NC[C@H]1O[C@@H](n2cc(C)c(=O)[nH]c2=O)C[C@@H]1O | – | · | – | – | – | – | · | · | ·
O=C1C(Cl)=C(Nc2ccc(O)cc2)C(=O)c2ccccc21 | 92 | 97 | 94 | -82 | 108 | 107 | 96 | · | · | Mdm2 MdmX conf=103
CCCCN(C)c1c(C)nc2ccc(C(=O)NCCCn3ccnc3)cn12 | – | · | – | – | – | – | · | · | ·
